Results published in PubChem BioAssay AID393 (SGCOxCompounds, 2006).
Where “and” joins values, the source holds several entries; their conditions need not be identical. Equal values may be shown once. Calls of active or inactive are those of the source. The rule behind the calls is not given here.

What follows are compounds tested against Serine/threonine-protein kinase pim-1 (Homo sapiens) (UniProt P11309) (assay: PIM1 kinase ligand binding by thermal shift, biophysical, human, melting temperature shift (AID 393)). Conditions: Thermal shift assay, stronger effect = higher value; at 10 µM, protein 2 µM, buffer 10 mM PIPES, pH 6.5, NaCl 150 mM unless noted.
Serine/threonine-protein kinase pim-1 (Homo sapiens), sequence (P11309 whole entry, looked up): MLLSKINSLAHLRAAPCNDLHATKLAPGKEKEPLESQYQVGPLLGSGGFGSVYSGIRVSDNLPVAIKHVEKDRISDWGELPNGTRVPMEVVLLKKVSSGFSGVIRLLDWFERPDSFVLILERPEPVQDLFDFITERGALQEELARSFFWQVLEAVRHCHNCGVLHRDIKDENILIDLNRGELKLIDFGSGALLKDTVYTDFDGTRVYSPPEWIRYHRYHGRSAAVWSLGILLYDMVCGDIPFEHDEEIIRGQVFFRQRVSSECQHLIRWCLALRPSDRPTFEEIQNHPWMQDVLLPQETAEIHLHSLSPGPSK

Tm shift, active:
COCCNc1ccc2ncc(-c3cccc(C(C)=O)c3)n2n1 4.92 Celsius, CC(C)(C)c1nc2c3cc[nH]c(=O)c3c3cc(F)ccc3c2[nH]1 4.9 Celsius [at 10 µM, protein 2 µM, buffer 10 mM Na Citrate, pH 6.5, NaCl 150 mM], CC(=O)c1cccc(-c2cnc3ccc(NCC4CC4)nn23)c1 6.41 Celsius [at 5 µM, protein 1 µM, buffer 10 mM HEPES], CC1N=C2SC=CN2C(=O)C1CCN1CCC(=C(c2ccccc2)c2ccc(F)cc2)CC1 (stereo not drawn) 8.2 Celsius [at 10 µM, protein 2 µM, buffer 10 mM Na Citrate, pH 6.5, NaCl 150 mM] and 6.4 Celsius [at 10 µM, protein 2 µM, buffer 10 mM Na Citrate, pH 6.5, NaCl 150 mM], Nc1ccc(-c2cnn3ccc(Nc4cccc(Cl)c4)nc23)cc1 6.84 Celsius, Cn1cc(C2=C(c3c4n(c5ccccc35)CCC(CN)C4)C(=O)NC2=O)c2ccccc21 (stereo not drawn) 5.8 Celsius [at 10 µM, protein 2 µM, buffer 10 mM Na Citrate, pH 6.5, NaCl 150 mM], Brc1c(Br)c(Br)c2n[nH]nc2c1Br 4.6 Celsius [at 10 µM, protein 2 µM, buffer 10 mM Na Citrate, pH 6.5, NaCl 150 mM], CC(C)[C@@H](CO)Nc1ccc2ncc(-c3cccc(F)c3)n2n1 5.64 Celsius
